PubChem BioAssay
The source made the active and inactive calls. Unless noted, the rule behind the calls is not given here.

Key:
[1] = anti-His antibody binders, primary screen, artefact control for SMM control protein annotation, biochemical, small-molecule microarray, 635 nm fluorescence (AID 1128); conditions: anti-His Alexa647 antibody binding, higher = more signal;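 note: score merges feature fluorescence with signal-to-noise for each printed compound spot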
[2] = system: Human papillomavirus type 1a E7 protein (residues 1-88); test: HPV1a E7 small-molecule binders, primary screen, biochemical, small-molecule microarray, residues 1-88, 635 nm (AID 1129); conditions: small-molecule microarray binding, fluorescence 635 nm; higher = more signal
[3] = target: Focal adhesion kinase 1 (Homo sapiens) (UniProt Q05397); test: small-molecule microarray binders of FAK, primary screen, biochemical, 635/667 nm fluorescence, BSA, DTT (AID 1130); conditions: PTK2 binding, 635 nm fluorescence, higher = more signal;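 note: composite of spot emission at 667 nm and signal to noise over triplicate slides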
[4] = system: Fibrinogen (Alexa647-labelled); test: fibrinogen binders on compound microarrays, profiling panel, artefact control for SMM control-protein annotation, biochemical, small-molecule microarray, 635/667 nm fluorescence (AID 1131); conditions: fibrinogen-A647 binding fluorescence, higher = more signal;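 note: z-score merges 667 nm fluorescence with per-spot signal-to-noise over triplicate slides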
[5] = target: Follistatin (Homo sapiens) (UniProt P19883); test: follistatin binders on small-molecule microarrays, primary screen, biochemical, small-molecule microarray, 635/667 nm fluorescence (AID 1132); conditions: FST binding, 635 nm fluorescence, higher = more signal
[6] = target: Fibroblast growth factor 2 (Homo sapiens) (UniProt P09038); test: FGF2 binders on small-molecule microarrays, primary screen, biochemical, small-molecule microarray, 635/667 nm fluorescence (AID 1133); conditions: small-molecule microarray binding, FGF2, fluorescence 635/667; higher = more signal
[7] = mitochondrial membrane potential change in A549 cells, profiling panel, cell-based, JC-1 fluorescence, basal, 24 h, 100 nL (AID 1138); conditions: higher = more signal;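 note: A549 lung adenocarcinoma cells under basal conditions with no added stimulus; test concentration not given here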
Lefty1 = Lefty1 binders on small-molecule microarrays, primary screen, biochemical, small-molecule microarray, 635/667 nm fluorescence (AID 1139); conditions: small-molecule microarray binding, fluorescence 635/667; higher = more signal
[8] = system: wheat germ agglutinin (Triticum aestivum), Alexa647-labelled; test: wheat germ agglutinin binders on compound microarrays, profiling panel, artefact control for SMM control-protein annotation, biochemical, small-molecule microarray, 635/667 nm fluorescence (AID 1140); conditions: WGA-A647 binding, 635 nm fluorescence, higher = more signal;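 note: score merges 667 nm feature emission with signal to noise over triplicate slides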
[9] = target: Luciferin 4-monooxygenase (Photinus pyralis) (UniProt P08659); test: firefly luciferase enzyme inhibitors, primary screen, biochemical, luminescence, purified enzyme, 2006 set (AID 1141); conditions: SteadyGlo luminescence, 30 min, higher = more signal, called active from +8 up or from −8 down;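 note: cell-free assay with purified firefly luciferase at 100 ng per well in PBS; test concentration not given here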
[10] = system: Wnt5a (protein binding on small-molecule microarray); test: Wnt5a binders on small-molecule microarray, primary screen, biophysical, 635/667 nm fluorescence (AID 1142); conditions: 635 nm fluorescence, higher = more signal;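 note: fluorescence read at 667 nm with signal to noise per printed feature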
[11] = cell viability in Huh7 cells, primary screen, cytotoxicity control for HCV replication inhibitor project, CellTiter-Glo luminescence, basal, 48 h (AID 1143); conditions: Huh7 HCV replicon, higher = more signal, called active from +8 up or from −8 down;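 note: Huh7 hepatoma cells carrying a hepatitis C replication reporter with no stimulus; test concentration not given here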
[12] = P. aeruginosa biofilm formation inhibitors, primary screen, PAO1 strain, BacTiter-Glo luminescence, LB-PBS (AID 1144); conditions: 12 h, higher = more signal
[13] = CREB reporter modulators without forskolin, primary screen, cell-based, PC12, CRE-LacZ reporter, unstimulated (AID 1145); conditions: no forskolin, luminescence, 4.5 h, higher = more signal, called active from +8 up or from −8 down
[14] = CREB reporter modulators under forskolin, primary screen, cell-based, PC12, CRE-LacZ reporter, forskolin-stimulated (AID 1146); conditions: luminescence, 4.5 h, higher = more signal, called active from +8 up or from −8 down;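 note: PC12 cells with 6xCRE LacZ reporter stimulated by forskolin 10 µM; beta-galactosidase reporter signal reflecting CREB driven transcription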
[15] = target: Streptavidin (Streptomyces avidinii) (UniProt P22629); test: streptavidin binders on small-molecule microarray, primary screen, artefact control for SMM compound annotation, biophysical, 635/667 nm fluorescence (AID 1147); conditions: streptavidin binding, higher = more signal;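 note: signal reflects streptavidin binding to arrayed compounds as a control protein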
[16] = small-molecule binders of probe aInhba, primary screen, biochemical, small-molecule microarray, 635/667 nm fluorescence (AID 1148); conditions: higher = more signal;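 note: score merges 667nm spot fluorescence with signal-to-noise for antibody binding to printed compounds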
Torsin-1A (Homo sapiens) [17] = target: Torsin-1A (Homo sapiens) (UniProt O14656); test: torsin A binders from cell lysate, primary screen, small-molecule microarray, wild-type, 635/667 nm (AID 1149); conditions: COS7 hTOR1A-WT lysate, 635 nm fluorescence, higher = more signal
Torsin-1A (Homo sapiens) [18] = target: Torsin-1A (Homo sapiens) (UniProt O14656); test: small-molecule binders of mutant TOR1A in lysate, primary screen, cell lysate, small-molecule microarray, COS7 lysate, 635/667 nm fluorescence (AID 1150); conditions: COS7 hTOR1A mutant lysate, 635 nm fluorescence, higher = more signal;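 note: score pools 667 nm emission and signal to noise measuring lysate protein binding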
[19] = system: Sonic hedgehog protein (Shh); test: small-molecule binders of Shh protein, primary screen, biochemical, small-molecule microarray, 635/667 nm fluorescence (AID 1151); conditions: small-molecule microarray binding, 635 nm fluorescence; higher = more signal;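 note: Shh protein binding to compounds spotted on small-molecule microarray slides; score combines spot fluorescence intensity with signal-to-noise across triplicate slides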

Chain of Fibroblast growth factor 2 (Homo sapiens) (P09038 whole entry, looked up): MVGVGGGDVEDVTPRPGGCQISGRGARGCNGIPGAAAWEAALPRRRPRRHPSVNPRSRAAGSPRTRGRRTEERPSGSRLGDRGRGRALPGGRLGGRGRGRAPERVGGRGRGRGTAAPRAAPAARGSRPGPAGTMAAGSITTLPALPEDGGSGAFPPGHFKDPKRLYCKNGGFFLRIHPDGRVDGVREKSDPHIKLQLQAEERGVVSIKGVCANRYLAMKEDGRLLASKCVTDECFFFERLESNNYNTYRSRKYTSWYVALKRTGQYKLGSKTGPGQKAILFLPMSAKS
Chain of Follistatin (Homo sapiens) (P19883 whole entry, looked up): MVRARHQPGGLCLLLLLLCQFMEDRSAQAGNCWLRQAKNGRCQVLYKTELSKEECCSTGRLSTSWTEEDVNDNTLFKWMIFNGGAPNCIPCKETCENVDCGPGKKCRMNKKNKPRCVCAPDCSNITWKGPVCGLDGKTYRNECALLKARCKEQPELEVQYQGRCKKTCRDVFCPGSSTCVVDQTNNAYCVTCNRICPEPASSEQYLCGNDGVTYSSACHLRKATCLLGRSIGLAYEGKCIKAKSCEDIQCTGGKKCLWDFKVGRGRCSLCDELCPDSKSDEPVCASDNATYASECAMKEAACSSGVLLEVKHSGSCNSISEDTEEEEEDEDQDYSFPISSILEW
Chain of Luciferin 4-monooxygenase (Photinus pyralis) (P08659 whole entry, looked up): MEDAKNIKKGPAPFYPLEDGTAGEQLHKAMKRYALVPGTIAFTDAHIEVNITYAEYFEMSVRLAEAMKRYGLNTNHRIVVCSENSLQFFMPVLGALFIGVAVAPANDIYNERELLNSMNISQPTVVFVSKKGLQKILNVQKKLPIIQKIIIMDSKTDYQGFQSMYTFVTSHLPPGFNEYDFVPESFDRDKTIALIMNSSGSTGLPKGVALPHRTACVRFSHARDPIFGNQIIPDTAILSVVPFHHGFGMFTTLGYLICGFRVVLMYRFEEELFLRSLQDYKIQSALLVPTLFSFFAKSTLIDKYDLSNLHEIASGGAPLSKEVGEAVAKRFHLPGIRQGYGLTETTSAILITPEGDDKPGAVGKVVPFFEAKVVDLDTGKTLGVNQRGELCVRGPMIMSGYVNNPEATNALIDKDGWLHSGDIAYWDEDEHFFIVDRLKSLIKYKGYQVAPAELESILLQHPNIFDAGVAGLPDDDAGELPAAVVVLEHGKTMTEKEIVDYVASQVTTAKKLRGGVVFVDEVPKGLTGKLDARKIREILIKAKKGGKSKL
Chain of Focal adhesion kinase 1 (Homo sapiens) (Q05397 whole entry, looked up): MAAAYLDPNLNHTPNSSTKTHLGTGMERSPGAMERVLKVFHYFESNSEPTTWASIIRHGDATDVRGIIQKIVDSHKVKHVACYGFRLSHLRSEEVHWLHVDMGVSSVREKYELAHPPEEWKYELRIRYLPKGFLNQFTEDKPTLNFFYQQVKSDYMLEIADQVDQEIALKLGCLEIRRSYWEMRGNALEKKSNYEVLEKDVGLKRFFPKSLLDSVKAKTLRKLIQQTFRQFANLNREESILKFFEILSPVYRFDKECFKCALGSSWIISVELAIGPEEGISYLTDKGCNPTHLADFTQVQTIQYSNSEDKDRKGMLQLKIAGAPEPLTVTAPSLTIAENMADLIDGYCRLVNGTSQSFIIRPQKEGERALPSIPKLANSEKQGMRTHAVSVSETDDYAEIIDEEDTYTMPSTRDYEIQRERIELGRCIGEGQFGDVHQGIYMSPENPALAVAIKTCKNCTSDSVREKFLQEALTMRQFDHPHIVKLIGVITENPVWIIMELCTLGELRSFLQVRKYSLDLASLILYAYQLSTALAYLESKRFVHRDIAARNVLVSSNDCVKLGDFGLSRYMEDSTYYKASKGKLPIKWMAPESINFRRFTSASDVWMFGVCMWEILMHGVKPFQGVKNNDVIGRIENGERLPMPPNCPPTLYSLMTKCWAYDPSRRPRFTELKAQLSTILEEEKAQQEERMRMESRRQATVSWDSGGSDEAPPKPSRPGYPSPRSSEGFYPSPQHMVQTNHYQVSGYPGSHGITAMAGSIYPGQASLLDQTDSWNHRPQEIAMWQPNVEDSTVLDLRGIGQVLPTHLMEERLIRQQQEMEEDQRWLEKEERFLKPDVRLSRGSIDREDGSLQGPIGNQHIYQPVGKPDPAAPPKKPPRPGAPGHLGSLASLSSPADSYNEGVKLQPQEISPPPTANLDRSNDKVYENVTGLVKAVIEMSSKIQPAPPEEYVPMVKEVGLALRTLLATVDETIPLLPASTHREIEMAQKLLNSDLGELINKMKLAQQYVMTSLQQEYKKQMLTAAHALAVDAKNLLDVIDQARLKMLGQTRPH
Chain of Streptavidin (Streptomyces avidinii) (P22629 whole entry, looked up): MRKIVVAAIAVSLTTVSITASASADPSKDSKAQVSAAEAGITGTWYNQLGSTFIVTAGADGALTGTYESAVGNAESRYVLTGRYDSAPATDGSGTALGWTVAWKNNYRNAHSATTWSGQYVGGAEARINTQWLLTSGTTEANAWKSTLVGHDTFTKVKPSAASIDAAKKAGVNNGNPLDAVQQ
Chain of Torsin-1A (Homo sapiens) (O14656 whole entry, looked up): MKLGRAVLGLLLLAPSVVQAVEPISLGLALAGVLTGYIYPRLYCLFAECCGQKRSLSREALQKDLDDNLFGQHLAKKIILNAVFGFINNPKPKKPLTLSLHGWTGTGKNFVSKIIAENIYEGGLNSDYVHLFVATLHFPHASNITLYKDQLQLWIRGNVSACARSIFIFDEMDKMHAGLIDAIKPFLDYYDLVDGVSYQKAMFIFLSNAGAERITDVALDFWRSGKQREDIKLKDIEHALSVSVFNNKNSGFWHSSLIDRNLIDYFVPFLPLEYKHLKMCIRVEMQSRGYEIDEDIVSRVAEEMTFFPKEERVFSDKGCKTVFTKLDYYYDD

SMILES | composite z-score [1] | composite z-score [2] | composite z-score [3] | composite z-score [4] | composite z-score [5] | composite z-score [6] | z-score [7] | composite z-score (Lefty1) | composite z-score [8] | z-score [9] | composite z-score [10] | z-score [11] | z-score [12] | z-score [13] | z-score [14] | composite z-score [15] | composite z-score [16] | composite z-score (Torsin-1A (Homo sapiens) [17]) | composite z-score (Torsin-1A (Homo sapiens) [18]) | composite z-score [19]
O=C1O[C@@H](c2ccccc2)[C@@H](c2ccccc2)N2[C@@H](c3ccc(O)cc3)[C@]3(C(=O)Nc4ccc(C#CC5(O)CCCCCC5)cc43)[C@@H](C(=O)NC[C@H](O)c3ccccc3)[C@H]12 | 0.326 | 0.899 | 0.551 | 0.151 | -0.538 | -0.322 | -1.31 | -0.218 | 0.297 | 0.27 (inactive) | 0.0895 | -1.42 (inactive) | -0.144 (inactive) | -0.606 (inactive) | -0.448 (inactive) | -0.508 | -0.0221 | 0.0581 | -0.135 | 0.217
C=C[C@@H](OC)[C@H](OC(=O)Nc1ccc(SC)cc1)c1ccc(O)c(F)c1 | 3.07 | 1.23 | 0.566 | 0.763 | 1.11 | 0.207 | -1.47 | 0.885 | 0.679 | -1.59 (inactive) | 0.183 | -1.57 (inactive) | -1.04 (inactive) | 0.847 (inactive) | 0.425 (inactive) | -0.376 | 0.0679 | 0.242 | 0.679 | 1.14
COC(=O)c1c2oc(c1C(=O)OC)C(=O)N(Cc1ccccc1)Cc1cn(nn1)C[C@H](Cc1ccccc1)NC(=O)N[C@H](CO)CC2 | 0.402 | 0.848 | -0.0924 | 0.961 | 0.183 | -0.107 | 0.534 | 0.717 | 0.134 | 0.978 (inactive) | 0.131 | -1.84 (inactive) | -1.12 (inactive) | 0.964 (inactive) | -1.16 (inactive) | -0.25 | -0.154 | -0.0053 | 0.218 | 0.346
O=C1O[C@H](c2ccccc2)[C@H](c2ccccc2)N2[C@H]1[C@@H](C(=O)N1CCN(c3ncccn3)CC1)[C@]1(C(=O)Nc3ccc(C#CC4(O)CCCCCC4)cc31)[C@H]2c1ccc(OCCO)cc1 | 1.14 | 1.23 | 1.03 | 0.966 | 1.27 | 1.48 | -1.46 | 1.38 | 1.03 | -1.2 (inactive) | 1.4 | -0.69 (inactive) | -1.09 (inactive) | -0.698 (inactive) | -0.509 (inactive) | 2.76 | 1.05 | 0.801 | 1.74 | 2.02
